Laboratory results published in the supplement of paper PMC10849652.
The full data set covers some 7,900 targets. This sample favours those with a hit. About 0.6% of all pairs of compound and target were hits. A number with no mark means an inactive call.

compound: c1cn2cc(-c3ccc4cn[nH]c4c3)nc(Nc3ccc(N4CCOCC4)cc3)c2n1 [entospletinib]; experiment: log2 fold change, soluble protein after heating vs DMSO (PISA); higher = thermal stabilisation; K562 cells, 10 uM, 30 min; active = over 0.2 and 3.5 SD of the protein, either way, in both replicates (recomputed)
How it was run: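 K562 cells at 2×10^6 cells/mL were treated with 10 μM compound for 30 min. Aliquots were heated for 3 min across 48°C-58°C, pooled, and extracted in PBS with 0.5% NP-40 at 4°C; soluble protein was the supernatant after 21,000xg for 90 min. Soluble protein was quantified by TMTpro 16plex LC-MS/MS with channel sums equalised, and reported as log2 fold change in thermal stability against DMSO controls, with values from duplicates.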

UniProt O95716, sequence (O95716 whole entry, looked up): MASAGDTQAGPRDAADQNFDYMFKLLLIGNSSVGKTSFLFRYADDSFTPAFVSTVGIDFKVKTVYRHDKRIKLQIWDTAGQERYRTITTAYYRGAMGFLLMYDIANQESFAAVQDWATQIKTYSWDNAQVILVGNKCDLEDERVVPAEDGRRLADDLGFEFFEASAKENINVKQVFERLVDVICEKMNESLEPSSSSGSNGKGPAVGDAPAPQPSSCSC
UniProt Q04206, sequence (Q04206 whole entry, looked up): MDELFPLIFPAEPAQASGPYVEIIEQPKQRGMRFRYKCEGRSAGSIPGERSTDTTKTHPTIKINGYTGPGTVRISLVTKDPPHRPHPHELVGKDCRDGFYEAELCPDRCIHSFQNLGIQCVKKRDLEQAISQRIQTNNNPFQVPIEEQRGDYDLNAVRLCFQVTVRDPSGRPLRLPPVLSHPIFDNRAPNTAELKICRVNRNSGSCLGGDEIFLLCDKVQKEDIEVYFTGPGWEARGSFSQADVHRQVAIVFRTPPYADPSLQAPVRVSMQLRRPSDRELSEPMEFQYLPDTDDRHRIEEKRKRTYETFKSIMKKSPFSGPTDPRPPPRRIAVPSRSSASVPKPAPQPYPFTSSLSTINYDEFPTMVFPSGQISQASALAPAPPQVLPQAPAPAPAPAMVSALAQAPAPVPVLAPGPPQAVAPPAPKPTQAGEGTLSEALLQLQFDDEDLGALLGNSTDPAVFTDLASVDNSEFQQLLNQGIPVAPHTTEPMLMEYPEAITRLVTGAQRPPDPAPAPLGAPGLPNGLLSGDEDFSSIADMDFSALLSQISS
UniProt Q5T8P6, sequence (Q5T8P6 whole entry, looked up): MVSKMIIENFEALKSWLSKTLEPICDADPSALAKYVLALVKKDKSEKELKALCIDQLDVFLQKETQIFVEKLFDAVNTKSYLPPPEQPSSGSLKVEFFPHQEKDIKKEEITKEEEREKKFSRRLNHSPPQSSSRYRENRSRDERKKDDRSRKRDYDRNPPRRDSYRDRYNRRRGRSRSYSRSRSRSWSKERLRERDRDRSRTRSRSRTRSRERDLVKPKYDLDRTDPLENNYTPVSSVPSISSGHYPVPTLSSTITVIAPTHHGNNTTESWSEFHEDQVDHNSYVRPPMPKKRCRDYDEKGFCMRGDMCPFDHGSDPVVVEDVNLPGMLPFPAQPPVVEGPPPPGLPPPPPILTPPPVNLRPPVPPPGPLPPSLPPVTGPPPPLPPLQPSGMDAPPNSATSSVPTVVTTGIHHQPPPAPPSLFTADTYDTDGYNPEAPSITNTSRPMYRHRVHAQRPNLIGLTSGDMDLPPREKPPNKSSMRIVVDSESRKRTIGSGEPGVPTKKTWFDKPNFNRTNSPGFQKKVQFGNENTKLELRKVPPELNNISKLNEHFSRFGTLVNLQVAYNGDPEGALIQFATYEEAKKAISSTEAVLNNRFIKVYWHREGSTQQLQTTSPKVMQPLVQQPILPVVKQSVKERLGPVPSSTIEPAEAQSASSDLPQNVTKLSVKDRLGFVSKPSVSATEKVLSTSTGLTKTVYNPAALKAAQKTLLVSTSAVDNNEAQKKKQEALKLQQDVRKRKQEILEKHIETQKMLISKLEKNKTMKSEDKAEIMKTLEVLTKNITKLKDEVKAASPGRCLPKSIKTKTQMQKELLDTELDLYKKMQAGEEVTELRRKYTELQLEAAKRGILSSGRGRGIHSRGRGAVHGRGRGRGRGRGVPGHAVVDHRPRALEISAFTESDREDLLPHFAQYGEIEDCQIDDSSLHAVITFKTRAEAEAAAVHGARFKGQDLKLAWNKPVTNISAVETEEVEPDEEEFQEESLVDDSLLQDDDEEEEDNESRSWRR
UniProt O14796, sequence (O14796 whole entry, looked up): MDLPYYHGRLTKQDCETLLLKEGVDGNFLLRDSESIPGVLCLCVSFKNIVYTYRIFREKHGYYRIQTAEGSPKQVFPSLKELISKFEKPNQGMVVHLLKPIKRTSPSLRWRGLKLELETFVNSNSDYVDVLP
UniProt O00560, sequence (O00560 whole entry, looked up): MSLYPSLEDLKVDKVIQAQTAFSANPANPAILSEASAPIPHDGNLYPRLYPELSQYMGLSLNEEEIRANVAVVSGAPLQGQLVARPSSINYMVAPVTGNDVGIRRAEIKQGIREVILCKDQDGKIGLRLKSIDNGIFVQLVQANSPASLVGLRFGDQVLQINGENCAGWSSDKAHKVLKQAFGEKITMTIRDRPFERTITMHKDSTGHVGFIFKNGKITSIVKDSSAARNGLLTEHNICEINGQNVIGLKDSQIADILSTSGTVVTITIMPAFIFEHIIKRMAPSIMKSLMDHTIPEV
UniProt O15127, sequence (O15127 whole entry, looked up): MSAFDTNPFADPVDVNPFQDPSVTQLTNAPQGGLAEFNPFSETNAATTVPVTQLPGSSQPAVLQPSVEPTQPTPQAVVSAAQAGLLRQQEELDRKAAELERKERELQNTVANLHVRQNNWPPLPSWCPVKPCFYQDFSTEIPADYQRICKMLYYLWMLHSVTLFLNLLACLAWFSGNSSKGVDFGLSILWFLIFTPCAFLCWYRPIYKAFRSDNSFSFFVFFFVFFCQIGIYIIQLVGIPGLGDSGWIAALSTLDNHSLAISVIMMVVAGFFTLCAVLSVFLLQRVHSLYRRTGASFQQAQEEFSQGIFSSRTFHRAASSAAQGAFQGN
UniProt Q9NW64, sequence (Q9NW64 whole entry, looked up): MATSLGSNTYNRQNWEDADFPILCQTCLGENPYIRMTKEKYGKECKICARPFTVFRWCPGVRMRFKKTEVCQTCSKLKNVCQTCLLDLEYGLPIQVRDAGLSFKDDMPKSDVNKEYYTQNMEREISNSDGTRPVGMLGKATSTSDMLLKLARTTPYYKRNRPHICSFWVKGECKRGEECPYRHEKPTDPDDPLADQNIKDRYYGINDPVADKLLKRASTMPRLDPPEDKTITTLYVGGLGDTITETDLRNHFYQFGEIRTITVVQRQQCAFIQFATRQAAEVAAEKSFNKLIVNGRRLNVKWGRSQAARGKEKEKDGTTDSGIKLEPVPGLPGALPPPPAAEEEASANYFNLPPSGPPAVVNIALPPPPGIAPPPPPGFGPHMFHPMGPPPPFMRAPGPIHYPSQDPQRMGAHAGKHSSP
UniProt Q8IZV5, sequence (Q8IZV5 whole entry, looked up): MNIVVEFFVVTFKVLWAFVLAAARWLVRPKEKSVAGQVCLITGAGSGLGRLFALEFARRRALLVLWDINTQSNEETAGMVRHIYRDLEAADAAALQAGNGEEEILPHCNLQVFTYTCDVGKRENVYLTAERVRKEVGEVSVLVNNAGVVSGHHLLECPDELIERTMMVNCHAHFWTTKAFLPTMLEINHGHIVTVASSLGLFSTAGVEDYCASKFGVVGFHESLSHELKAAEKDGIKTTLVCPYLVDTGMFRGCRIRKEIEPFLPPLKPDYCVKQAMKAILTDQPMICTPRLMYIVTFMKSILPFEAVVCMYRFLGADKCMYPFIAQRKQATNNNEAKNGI
UniProt Q8N5L8, sequence (Q8N5L8 whole entry, looked up): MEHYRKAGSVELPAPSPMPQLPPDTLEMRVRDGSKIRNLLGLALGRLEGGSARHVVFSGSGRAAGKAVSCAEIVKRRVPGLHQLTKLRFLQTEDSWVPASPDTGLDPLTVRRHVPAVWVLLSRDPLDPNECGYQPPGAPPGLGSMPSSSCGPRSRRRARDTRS
UniProt Q53H47, sequence (Q53H47 whole entry, looked up): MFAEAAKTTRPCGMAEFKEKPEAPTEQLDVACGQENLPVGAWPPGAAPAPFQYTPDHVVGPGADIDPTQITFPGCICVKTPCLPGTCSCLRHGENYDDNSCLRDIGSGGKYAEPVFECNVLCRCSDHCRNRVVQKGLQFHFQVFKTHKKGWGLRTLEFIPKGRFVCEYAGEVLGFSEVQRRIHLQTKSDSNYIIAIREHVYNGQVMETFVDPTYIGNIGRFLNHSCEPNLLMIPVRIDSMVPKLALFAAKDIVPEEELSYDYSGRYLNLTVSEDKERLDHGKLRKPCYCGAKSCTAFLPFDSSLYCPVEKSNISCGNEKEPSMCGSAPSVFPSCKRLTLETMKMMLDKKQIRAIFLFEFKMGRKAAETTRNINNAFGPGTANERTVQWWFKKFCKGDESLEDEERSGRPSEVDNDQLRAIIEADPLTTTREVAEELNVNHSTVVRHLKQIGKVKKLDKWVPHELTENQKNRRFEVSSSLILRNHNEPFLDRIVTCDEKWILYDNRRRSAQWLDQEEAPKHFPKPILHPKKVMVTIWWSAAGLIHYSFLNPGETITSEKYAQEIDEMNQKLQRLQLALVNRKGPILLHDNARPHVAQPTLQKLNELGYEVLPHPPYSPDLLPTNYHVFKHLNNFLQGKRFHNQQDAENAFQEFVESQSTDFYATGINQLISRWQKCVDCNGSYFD

Row | Target | log2 fold change
1 | RBBP6 (UniProt Q7Z6E9) | 0.077
2 | RAB3D (UniProt O95716) | 0.004
3 | RPP25L (UniProt Q8N5L8) | 0.066
4 | SETMAR (UniProt Q53H47) | 0.075
5 | RPS13 (UniProt P62277) | 0.148
6 | SCAMP2 (UniProt O15127) | -0.078
7 | SDCBP (UniProt O00560) | 0.115
8 | SART3, A0A499FI31 | 0.023
9 | RDH10 (UniProt Q8IZV5) | 0.03
10 | RBM26 isoform 2 (UniProt Q5T8P6) | -0.021
11 | RBM22 (UniProt Q9NW64) | -0.015
12 | SH2D1B (UniProt O14796) | -0.372
13 | RELA (UniProt Q04206) | -0.062
14 | RAC1 (UniProt P63000) | 0.026
